JMJD2A Tudor = qHTS Assay for Inhibitors of JMJD2A-Tudor Domain; Potency, µM (top dose mostly 114 µM), inactives show at the top dose activity change, negative = inhibition, usual class: inhibitors; Lysine-specific demethylase 4A (Homo sapiens), O75164; AlphaScreen JMJD2A-Tudor / H3K4me3 peptide binding; actives 4.4% (n = 390,000); AID 504339, 2011; note: potency is the fitted concentration of half-maximal effect; % is set by controls: 0 for no effect and ±100 for the full control effect; nearly all actives have a fitted effect of over 50% in size
BAZ2B block = qHTS Assay for Inhibitors of BAZ2B; Bromodomain adjacent to zinc finger domain protein 2B (Homo sapiens), Q9UIF8; AlphaScreen BAZ2B-H3K14Ac peptide displacement; Potency, µM (top dose mostly 114 µM), for the others: at the top dose activity change, negative = inhibition, most hits filed as inhibitors; actives 4.4% (n = 360,000); note: potency is the fitted concentration of half-maximal effect; % is set by controls: 0 for no effect and ±100 for the full control effect; nearly all actives have a fitted effect of over 60% in size
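Complex of BAZ2B and biotin-H3K14Ac (50 nM apiece) forms over 30 min at RT, then faces library compounds up to 110 uM for another 30 min; AlphaScreen beads added, 20 min dark incubation, luminescence read.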
HP1b chromo inh = HTS for Inhibitors of HP1-beta Chromodomain Interactions with Methylated Histone Tails | AlphaScreen HP1-beta / biotin-H3K9me3 peptide binding | Potency, µM (series often up to 114 µM), inactives show at the highest dose activity change, negative = inhibition, hits mostly inhibitors | actives 0.56% (n = 390,000) | Chromobox protein homolog 1 (Homo sapiens), P83916; note: potency is the fitted concentration of half-maximal effect; nearly all actives have a fitted effect of over 70% in size
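HP1-beta protein (50 nM final) preincubated 30 min at room temperature with biotinylated H3(1-18)K9me3 peptide (50 nM) in PBS pH 7.4, 0.01% Tween-20, then compound added for 30 min. AlphaScreen streptavidin donor/nickel chelate acceptor beads (10 ug/mL final), 30 min dark, luminescence read.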
Six1-Eya2 blk = qHTS Assay for Inhibitors of the Six1/Eya2 Interaction; Homeobox protein SIX1 (Homo sapiens) + Protein phosphatase EYA2 (Homo sapiens), …; AlphaScreen GST-Six1/His-Eya2 binding, biochemical; stronger effect = lower value; activity change, % (concentration not given with the values); actives 0.56% (n = 360,000); AID 651725, 2012; in the data active = activity change below about -65%; inconclusive = mostly about -30% to -63%; note: % is set by controls: 0 for no effect and ±100 for the full control effect
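AlphaScreen luminescence read after one hour at 37 °C in darkness. Pin-transferred compounds met GST-Six1 and His-Eya2 protein (5X stock 250 nM/500 nM) plus glutathione donor and Ni-chelate acceptor beads (5X, 50 ug/mL).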
G9a block = qHTS Assay for Inhibitors of Histone Lysine Methyltransferase G9a. actives 8.8% (n = 350,000). Potency, µM (doses to about 102 µM), without a hit: top-dose activity, negative = inhibition, usual class: inhibitors. G9a H3K9 monomethylation, AlphaScreen, 2 h; note: potency is the fitted concentration of half-maximal effect; % is set by controls: 0 for no effect and ±100 for the full control effect; nearly all actives have a fitted effect of over 75% in size
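Readings reflect AlphaScreen signal from monomethyl-H3K9 antibody detection. HMT at 20 nM; substrate b-H3K9 500 nM; cofactor SAM 20 uM; 2 h RT reaction; compounds tested as titrations in qHTS with 15 min preincubation.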
CtBP-E1A blk = qHTS Assay for Inhibitors of the CtBP/E1A Interaction; AlphaScreen GST-E1A/His-CtBP binding, 1536-well; stronger effect = lower value; actives 0.49% (n = 340,000); CtBP / adenovirus E1A interaction (AlphaScreen); activity change, % (concentration not given with the values); AID 651724, 2012; in the data active = activity change below about -65%; inconclusive = mostly about -30% to -63%; note: % is set by controls: 0 for no effect and ±100 for the full control effect
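GST-E1A and His-tagged CtBP (125 nM each as 5X stock) were preincubated with pin-transferred compound for 2 h at 37 °C in the dark, then glutathione donor and nickel acceptor beads were added for 1 h before AlphaScreen reading.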
* hit, by the source's call; ? = inconclusive; nt = no result given; [ ] = remark or other dose. Compounds with a hit are over-represented: about 10% of the library has one in this group of screens. Unless noted, calls come from the whole dose curve; as a rule, active = well fitted inhibition curve with a large enough effect; inconclusive = small, poorly fitted or top-dose-only effect; inactive = no such curve, though single readings can be large or run the other way.

SMILES	JMJD2A Tudor	BAZ2B block	HP1b chromo inh	Six1-Eya2 blk	G9a block	CtBP-E1A blk
CC(C)(C)c1ccc(COC(=O)Nc2ccc(F)cc2)cc1	11%	27%	26%	-1	-11%[59 µM]	?
O=C(NNc1cc(Cl)ccc1Cl)C1CCC1	71µM*	0%	-5%	-10	50µM*	-2
COc1ccc(NC(=O)CSc2nc(-c3ccccc3)cc(-c3cc(OC)c(OC)c(OC)c3)c2C#N)c(OC)c1	-26%	-9%	12%	nt	?	nt
CC(C)CSc1ccccc1NC(=O)c1sc2nc(-c3ccncc3)ccc2c1N	-6%	3%	27%	nt	-39%[59 µM]	nt
CCOC(=O)C1=C(C)NC(=S)NC1c1ccco1 (configuration not stated)	?	-14%	12%	1	50µM*	-12
CN1CCN(C(=O)c2ccc3c(c2)N(Cc2c(F)cccc2Cl)C(=O)c2ccccc2S3)CC1	-26%	nt	4%	nt	?	nt
COc1ccccc1NC(=O)Cc1nc(CCl)cs1	?	56µM*	24%	6	6.3µM*	0
COc1ccc(CC(=O)N2CCc3cc(OC)c(OC)cc3C2)cc1	-12%	6%	72%	19	-5%	1
COCCNC(=O)c1[nH]c2cc(C)ccc2c1Sc1ccc(Cl)cc1	-20%	-12%	2%	nt	-26%[59 µM]	nt
COc1ccc(C=C(c2nc3ccccc3s2)c2nc3ccccc3s2)cc1O	?	?	?	-25	?	3
Cn1cnc(S(=O)(=O)N2CCCC(C(=O)NCc3ccc(Cl)cc3)C2)c1 (configuration not stated)	-2%	-7%	19%	nt	17%[59 µM]	nt
CCOC(=O)c1cc(-c2ccc(OC)cc2)n[nH]1	-7%	1%	36%	-2	nt	nt
CCOc1ccccc1NC(=O)COC(=O)C1CC(=O)N(c2c(C)cccc2C)C1 (configuration not stated)	1%	-27%	-21%	-4	56µM*	0
CCCCn1c(CCC)nc([N+](=O)[O-])c1Sc1ccc(Cl)cn1	-22%	-20%	4%	-1	14µM*	-2
CC(C)CCNC(=O)c1cccc(S(=O)(=O)N2CCc3ccccc32)c1	-3%	-3%	39%	8	-4%[59 µM]	10
Cc1ccc(Nc2nc(N)nc(CN3CCCCCC3)n2)cc1	50µM*	11µM*	28%	-28	?	-21
Cc1oc2c(c1C(=O)NCc1ccccc1F)C1=NCCN1C=N2	-16%	-3%	-4%	nt	7%[59 µM]	nt
C=CCc1ccc(OCC(O)CN2CCN(Cc3ccc(Cl)cc3)CC2)c(OC)c1 (configuration not stated)	-20%[57.1 µM]	?	12%	-23	50µM*	-12
Nc1nc(N)c2cc(CNc3ccc(Cl)c(Cl)c3)ccc2n1	nt	nt	nt	-15	nt	-6
CC1CCN(S(=O)(=O)c2ccc3c(c2)N(CC(=O)NCc2ccccc2)C(=O)CO3)CC1	-11%	3%	29%	nt	-5%[59 µM]	nt
O=C(O)c1ccccc1-c1ccc(C=c2sc3nc4cc(Br)cnc4n3c2=O)o1	nt	nt	nt	-69*	nt	?
O=[N+]([O-])c1ccc(CN2CCC(Cc3ccccc3)CC2)cc1	28µM*	50µM*	?	-6	?	nt
Cc1cc(Nc2cc(Cl)ccc2C)n2nc(Cc3ccccc3)nc2n1	-21%	-19%	35%	nt	2%[59 µM]	nt
CCn1c2ccccc2c2cc(NC(=O)COC(=O)c3ccc(O)cc3)ccc21	-23%	-20%	13%	-4	?	1
Cc1ccc(Cl)cc1Nc1nc(-c2sc(NC(=O)c3cccc(Cl)c3)nc2C)cs1	nt	?	nt	nt	32µM*	nt
SMILES	JMJD2A Tudor	BAZ2B block	HP1b chromo inh	Six1-Eya2 blk	G9a block	CtBP-E1A blk
CN(C)c1ccc(C(=O)NCc2ccc3c(c2)CCN3C(=O)c2ccccc2)cc1	?	10%	10%	nt	40%[59 µM]	nt
c1coc(CNC2CCCCCCC2)c1	50µM*	89µM*	-20%	0	20µM*	2
Cc1n[nH]c(C)c1NC(=O)CN1CCN(S(=O)(=O)c2ccc(C(F)(F)F)cc2)CC1	4.5µM*	nt	?	3	nt	0
CN(C)c1ccc(NC(=O)CSc2nnc(C3CCCCC3)n2N)cc1	?	?	19%	-12	40µM*	-2
C=CCNc1nc(=S)[nH]c2cc(OC)c(OC)cc12	?	-23%	16%	-83*	25µM*	-74*
CC1CCN(S(=O)(=O)c2ccc3[nH]cc(C(=O)NCc4ccc(F)cc4)c(=O)c3c2)CC1	-33%	-1%	3%	nt	-21%[59 µM]	nt
CCn1c(O)c(N=NC(=O)CNc2cccc(C)c2)c2ccccc21	?	?	-7%	-16	-7%[59 µM]	-16
Cc1ccc(NC(=O)Cn2nnc(-c3ccccc3)n2)c(C)c1	6%	0%	15%	nt	11%[59 µM]	nt
CN1CCC(=C2c3ccccc3C(O)c3ccccc32)CC1 (configuration not stated)	-7%	8%	54%	-2	?	nt
COc1ccc2c(c1)NC(c1ccc(N(C)C)cc1)c1cccn1-2 (configuration not stated)	21%	-3%	102%	21	79µM*	35
O=C(NNC(=S)Nc1cccc(C(F)(F)F)c1)c1ccccc1Cl	-28%	-17%	-13%	-6	3.2µM*	-13
O=C(CSc1nc2c(cnn2-c2ccc(F)cc2)c(=O)[nH]1)N1N=C(c2cccs2)CC1c1ccc(F)cc1 (configuration not stated)	nt	1.3µM*	nt	nt	32µM*	nt
S=C(c1ccc(-c2ccc(Br)cc2)o1)N1CCCCC1	?	-5%	-13%	-26	79µM*	-17
CCNc1nc(NCC)n2c(SCC(=O)Nc3ccc(F)cc3)nnc2n1	-18%	?	10%	-14	?	0

Screens: PubChem, National Center for Advancing Translational Sciences (NCATS)
